Screens deposited in PubChem BioAssay by several laboratories.
aDG glyco up: increases alpha dystroglycan glycosylation. Pro5-aDG cells, alpha-DG glycosylation AlphaScreen (IIH6); 0% Pro5, 100% B10-LARGE cell signal. activation, % at 10 µM. actives 0.22% (n = 360,000);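 active = activation of at least 8% versus controls, or a plate z-score of at least 8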;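 also: Pro5 are CHO cells carrying HIG-tagged alpha-DG that lacks glycosylation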
ADAM10 inh: inhibits human ADAM10; AID 720582; actives 0.62% (n = 370,000); inhibition, % at 7 µM; recombinant ADAM10, EDANS/DABCYL FRET peptide cleavage, 3 h; O14672;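 active = inhibition above a per-campaign cutoff equal to the mean of compounds falling between control-based bounds plus 3 SD, cut at about 20% in these data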;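 also: 0% = DMSO wells while the 100% control is not disclosed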
NR3A LBD binder: NR3A (human) ligand-binding domain modulation; Tm shift relative to glycine control, % at 25 µM; NR3A LBD differential scanning fluorimetry, Tm shift; 0% = protein alone, 100% = glycine-bound protein; AID 1259313; actives 2.5% (n = 340,000);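 active = melting temperature shift of at least 10% of the positive control shift, at one fixed dose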
ADAM17 inh: ADAM17 inhibition, QFRET primary screen. inhibition, % at 6.95 µM. recombinant ADAM17, EDANS/DABCYL FRET peptide cleavage. P78536. actives 0.83% (n = 370,000). AID 720648;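 active = inhibition above the mean of compounds lying between control limits plus 3 SD, set per campaign, cut at about 8.5% in these data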;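 also: 0% = DMSO-only wells as the low control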
FAS TE block: blocks the thioesterase domain of human fatty acid synthase; AID 602261; actives 0.67% (n = 360,000); inhibition, % at 15 µM; P49327; recombinant FAS-TE, OMFH fluorogenic substrate, fluorescence endpoint;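 active = compounds whose normalised, plate-corrected inhibition of enzyme fluorescence in the single-dose primary screen is 50% or more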;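 also: 0% = DMSO with enzyme and 100% = substrate without enzyme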
Target sequence (P49327 whole entry, looked up, the tested form may be a part): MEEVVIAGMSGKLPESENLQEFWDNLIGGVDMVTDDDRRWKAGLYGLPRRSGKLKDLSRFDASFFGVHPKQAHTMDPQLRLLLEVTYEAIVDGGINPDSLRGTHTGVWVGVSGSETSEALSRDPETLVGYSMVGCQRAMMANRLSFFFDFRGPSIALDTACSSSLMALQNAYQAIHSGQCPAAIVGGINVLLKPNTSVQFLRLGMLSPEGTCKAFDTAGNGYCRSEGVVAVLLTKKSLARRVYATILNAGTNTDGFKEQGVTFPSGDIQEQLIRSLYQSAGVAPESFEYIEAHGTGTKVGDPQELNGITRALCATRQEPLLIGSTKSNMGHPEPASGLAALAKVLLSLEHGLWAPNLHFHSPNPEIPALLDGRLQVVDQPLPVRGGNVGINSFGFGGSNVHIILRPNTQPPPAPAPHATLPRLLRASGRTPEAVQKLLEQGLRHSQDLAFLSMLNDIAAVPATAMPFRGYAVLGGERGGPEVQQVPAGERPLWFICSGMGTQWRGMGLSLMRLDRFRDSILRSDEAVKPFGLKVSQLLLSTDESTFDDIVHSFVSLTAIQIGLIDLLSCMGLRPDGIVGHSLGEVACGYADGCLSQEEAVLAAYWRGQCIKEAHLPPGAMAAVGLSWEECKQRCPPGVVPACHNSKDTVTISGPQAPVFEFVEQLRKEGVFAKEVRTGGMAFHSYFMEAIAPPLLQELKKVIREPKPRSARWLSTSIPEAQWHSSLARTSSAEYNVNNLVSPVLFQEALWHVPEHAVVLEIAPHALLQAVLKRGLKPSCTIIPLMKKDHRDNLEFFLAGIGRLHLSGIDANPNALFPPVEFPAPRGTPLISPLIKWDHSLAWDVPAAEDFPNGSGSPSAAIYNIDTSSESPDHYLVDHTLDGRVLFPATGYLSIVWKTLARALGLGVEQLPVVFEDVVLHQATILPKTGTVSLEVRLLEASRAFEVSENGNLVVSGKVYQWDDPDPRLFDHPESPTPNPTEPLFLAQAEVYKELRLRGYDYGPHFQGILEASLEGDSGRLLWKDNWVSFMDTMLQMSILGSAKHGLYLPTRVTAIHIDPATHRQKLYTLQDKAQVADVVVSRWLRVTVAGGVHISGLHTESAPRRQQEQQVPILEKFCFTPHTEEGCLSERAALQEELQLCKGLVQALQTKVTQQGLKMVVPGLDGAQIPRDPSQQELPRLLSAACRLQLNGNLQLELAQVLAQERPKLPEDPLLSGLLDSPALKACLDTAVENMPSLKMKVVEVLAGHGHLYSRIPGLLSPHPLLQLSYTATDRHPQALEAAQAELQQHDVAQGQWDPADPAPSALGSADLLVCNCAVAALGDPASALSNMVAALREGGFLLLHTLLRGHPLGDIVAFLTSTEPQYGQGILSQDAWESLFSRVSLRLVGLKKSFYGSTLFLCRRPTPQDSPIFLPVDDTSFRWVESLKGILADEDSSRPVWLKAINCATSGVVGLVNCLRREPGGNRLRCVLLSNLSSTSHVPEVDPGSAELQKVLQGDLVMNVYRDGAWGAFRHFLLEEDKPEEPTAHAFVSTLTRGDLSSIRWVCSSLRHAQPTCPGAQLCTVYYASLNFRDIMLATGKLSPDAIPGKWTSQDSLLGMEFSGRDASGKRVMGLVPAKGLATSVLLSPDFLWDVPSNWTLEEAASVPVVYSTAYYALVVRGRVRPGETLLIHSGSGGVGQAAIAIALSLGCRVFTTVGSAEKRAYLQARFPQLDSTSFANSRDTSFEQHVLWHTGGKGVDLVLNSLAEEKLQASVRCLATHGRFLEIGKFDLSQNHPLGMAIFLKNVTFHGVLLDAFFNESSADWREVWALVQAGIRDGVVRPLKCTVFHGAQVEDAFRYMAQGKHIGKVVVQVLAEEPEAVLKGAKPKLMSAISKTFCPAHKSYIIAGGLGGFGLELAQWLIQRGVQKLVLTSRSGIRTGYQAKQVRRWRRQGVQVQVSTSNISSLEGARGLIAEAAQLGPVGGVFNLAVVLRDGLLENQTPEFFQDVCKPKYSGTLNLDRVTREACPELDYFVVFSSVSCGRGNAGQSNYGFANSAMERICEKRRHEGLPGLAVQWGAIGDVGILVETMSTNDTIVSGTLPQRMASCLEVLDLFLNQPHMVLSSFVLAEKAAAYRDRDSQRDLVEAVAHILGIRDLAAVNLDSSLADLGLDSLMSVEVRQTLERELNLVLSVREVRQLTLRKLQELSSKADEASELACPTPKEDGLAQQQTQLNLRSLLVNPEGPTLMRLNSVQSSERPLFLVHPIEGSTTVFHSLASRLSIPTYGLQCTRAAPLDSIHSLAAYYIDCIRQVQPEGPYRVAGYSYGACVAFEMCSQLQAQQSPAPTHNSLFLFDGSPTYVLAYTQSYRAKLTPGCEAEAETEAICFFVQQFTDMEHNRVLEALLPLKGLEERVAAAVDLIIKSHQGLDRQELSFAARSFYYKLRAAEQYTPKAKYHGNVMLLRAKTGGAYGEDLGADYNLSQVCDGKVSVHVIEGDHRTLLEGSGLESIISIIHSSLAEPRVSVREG
* marks the source's active call; other numbers are inactive results. Shown are actives, neighbours in structure and some others; about 4% of the full set was active somewhere.

Results for O=C(Nc1nc(-c2ccccc2Cl)cs1)c1cccnc1 ?
aDG glyco up: 0.3; ADAM10 inh: 2.7; NR3A LBD binder: 10.2*; ADAM17 inh: -4.8; FAS TE block: -0.3

What do the screens show for `COCCCn1nnnc1SCC(=O)N1CCCC1`?
aDG glyco up: 0.5; ADAM10 inh: 0.4; NR3A LBD binder: 1.5; ADAM17 inh: -4.1; FAS TE block: -11.1

Results for CCCc1c(C(=O)N/N=C/c2ccc(C)s2)nnn1-c1nonc1N ?
aDG glyco up: 0.1; ADAM10 inh: -3.1; NR3A LBD binder: 5.6; ADAM17 inh: 0.8; FAS TE block: -6.9

How did CC(Cc1ccccc1)NC(=O)c1ccc([N+](=O)[O-])cc1 (configuration not stated) do in these assays?
aDG glyco up: 0.2; ADAM10 inh: -1.6; NR3A LBD binder: -1.7; ADAM17 inh: -1.1; FAS TE block: 22.3

What do the screens show for `COc1ccc(NC(=O)Cc2csc(NC(=O)Nc3ccccc3OC)n2)cc1`?
aDG glyco up: -0.1; ADAM10 inh: 9.3; ADAM17 inh: 4.2; FAS TE block: 7.8

How did CC1Cc2ccccc2N1C(=O)CSc1nnc2c(n1)[nH]c1ccccc12 (configuration not stated) do in these assays?
aDG glyco up: 0.1; ADAM10 inh: -0.6; NR3A LBD binder: 22.3*; ADAM17 inh: -1.0; FAS TE block: 9.8

How did Nc1cc(Cl)ccc1N1CCCCC1 do in these assays?
aDG glyco up: -0.4; ADAM10 inh: -5.5; NR3A LBD binder: 0.4; ADAM17 inh: -2.4; FAS TE block: 1.4

What do the screens show for `CC(=O)c1ccc(NC(=S)N(C)C2CCN(C)CC2)cc1`?
aDG glyco up: 0.0; ADAM10 inh: -0.8; NR3A LBD binder: 19.6*; ADAM17 inh: -3.5; FAS TE block: -5.8

Results for CC(=O)Nc1ccc(S(=O)(=O)Nc2cc(C)c(-n3nc4ccccc4n3)cc2O)cc1 ?
aDG glyco up: 0.3; ADAM10 inh: -1.8; NR3A LBD binder: 10.3*; ADAM17 inh: 0.8; FAS TE block: -0.3

How did Cc1ccsc1/C=N/NC(=O)c1nnn(-c2nonc2N)c1-c1ccccc1 do in these assays?
aDG glyco up: 0.0; ADAM10 inh: 2.5; NR3A LBD binder: -3.0; ADAM17 inh: -0.8; FAS TE block: 2.0

What do the screens show for `COc1ccc(CNC(=O)Cc2ccc(NC(=O)C3=C(C)OCCS3)cc2)cc1`?
aDG glyco up: 0.1; ADAM10 inh: 8.8; NR3A LBD binder: -0.8; ADAM17 inh: -1.2; FAS TE block: 2.2

What do the screens show for `Cc1c([N+](=O)[O-])cc(C(=O)Nc2ccc(NC(=O)c3ccco3)cc2)cc1[N+](=O)[O-]`?
aDG glyco up: -0.2; ADAM10 inh: 2.5; NR3A LBD binder: 24.5*; ADAM17 inh: -6.1; FAS TE block: -1.9

What do the screens show for `O=C(CN1CCN(C(c2ccccc2)c2ccccc2)CC1)Nc1ccc(N2CCOCC2)cc1`?
aDG glyco up: 0.0; ADAM10 inh: -7.1; NR3A LBD binder: -0.6; ADAM17 inh: -0.9; FAS TE block: -5.4

How did Cc1cc(Nc2ccccc2)nn1C(=O)c1ccc([N+](=O)[O-])cc1 do in these assays?
aDG glyco up: -0.1; ADAM10 inh: 9.3; NR3A LBD binder: 39.6*; ADAM17 inh: -4.0; FAS TE block: 20.7

What do the screens show for `COc1ccc(CCNC(=O)CNS(=O)(=O)c2ccc(Br)cc2)cc1`?
aDG glyco up: 0.5; ADAM10 inh: -1.2; NR3A LBD binder: 0.3; ADAM17 inh: -0.6; FAS TE block: -1.1

What do the screens show for `CCC(=O)Nc1ccc(Cl)c(NC(=S)NC(=O)c2cc3ccccc3o2)c1`?
aDG glyco up: 0.0; ADAM10 inh: -4.3; NR3A LBD binder: 25.0*; ADAM17 inh: -2.7; FAS TE block: -10.7

What do the screens show for `CCN(CC(=O)Nc1c(F)cccc1F)C(=O)CCCNC(=O)c1ccc(Cl)cc1`?
aDG glyco up: 0.0; ADAM10 inh: -7.8; NR3A LBD binder: 1.6; ADAM17 inh: -4.4; FAS TE block: -8.5

What do the screens show for `COc1ccc(C(C)C)cc1S(=O)(=O)N1CCC(C(=O)NCC2CCCO2)CC1` (configuration not stated)?
aDG glyco up: 0.1; ADAM10 inh: 1.8; NR3A LBD binder: 11.1*; ADAM17 inh: -2.1; FAS TE block: -7.1

Results for Cc1c(CCO)c(=O)n(-c2ccccc2)n1S(=O)(=O)c1ccc([N+](=O)[O-])cc1 ?
aDG glyco up: -0.4; ADAM10 inh: -8.2; NR3A LBD binder: 0.0; ADAM17 inh: 0.7; FAS TE block: -3.2

What do the screens show for `CC(Nc1cccc2ccccc12)C(=O)N/N=C/c1ccc([N+](=O)[O-])cc1` (configuration not stated)?
aDG glyco up: 0.0; ADAM10 inh: -11.2; NR3A LBD binder: 22.1*; ADAM17 inh: -2.8; FAS TE block: 30.6

How did Cc1sc2ncn(CC(=O)N(CC(=O)NC3CCCC3)Cc3cccs3)c(=O)c2c1C do in these assays?
aDG glyco up: 0.5; NR3A LBD binder: 0.3; FAS TE block: 14.9

Results for COCCn1c(=NC(=O)c2ccc(S(=O)(=O)N3CCc4ccccc4C3)cc2)sc2cc(S(N)(=O)=O)ccc21 ?
aDG glyco up: 2.3; ADAM10 inh: -489.4; NR3A LBD binder: 25.2*; ADAM17 inh: -175.8; FAS TE block: 35.2

What do the screens show for `O=C(Nc1nc(-c2cccs2)cs1)c1cccc(S(=O)(=O)N2CCCCC2)c1`?
aDG glyco up: -0.2; ADAM10 inh: 37.9*; NR3A LBD binder: 10.1*; ADAM17 inh: 15.6*; FAS TE block: 20.0

How did Nc1[nH]n(-c2ccccc2)c(=O)c1N=Nc1ccc2ncsc2c1 do in these assays?
aDG glyco up: -0.5; ADAM10 inh: 6.3; NR3A LBD binder: 13.8*; ADAM17 inh: -2.1; FAS TE block: 16.6

How did O=C(/C=C/c1ccc(Br)o1)NC(c1ccccc1)c1ccccc1 do in these assays?
aDG glyco up: -0.5; ADAM10 inh: 8.6; NR3A LBD binder: 19.6*; ADAM17 inh: 2.9; FAS TE block: 23.2

Results for CCn1c(O)c(C=C2N=c3ccccc3=N2)sc1=S ?
aDG glyco up: -0.1; ADAM10 inh: -2.2; NR3A LBD binder: 1.5; ADAM17 inh: -4.1; FAS TE block: -3.8

What do the screens show for `O=C(COC(=O)c1cccnc1Nc1ccccc1F)NCc1ccc2c(c1)OCO2`?
aDG glyco up: 0.0; ADAM10 inh: 3.9; NR3A LBD binder: -9.8; ADAM17 inh: 2.5; FAS TE block: 4.2

What do the screens show for `Cc1cc(=O)c2c([nH]1)c(C)cc1[nH]c(C)c(C)c12`?
aDG glyco up: -0.1; ADAM10 inh: inactive; NR3A LBD binder: 0.9; ADAM17 inh: -355.3; FAS TE block: -37.0

What do the screens show for `Cc1ccc(NC(=S)Nc2cccc3ccccc23)cc1F`?
aDG glyco up: 0.2; ADAM10 inh: -298.5; NR3A LBD binder: 16.1*; ADAM17 inh: -96.9; FAS TE block: 14.6

How did CC(OC(=O)c1ccc([N+](=O)[O-])o1)C(=O)Nc1nc(-c2ccc(F)c(F)c2)cs1 (configuration not stated) do in these assays?
aDG glyco up: -0.2; ADAM10 inh: -8.6; NR3A LBD binder: 14.8*; ADAM17 inh: -1.2; FAS TE block: 10.2

Results for CC(C)C[C@@H](CN1CCCC1CN1C(=S)NC[C@@H]1Cc1ccc(O)cc1)N1C[C@H](Cc2ccc(O)cc2)N(CC2CCCCC2)C1=S (some centres not stated) ?
aDG glyco up: 0.5; ADAM10 inh: 4.3; NR3A LBD binder: 33.2*; ADAM17 inh: 5.0; FAS TE block: -51.6

How did O=C(COC(=O)c1ccc(Cl)c(S(=O)(=O)N2CCN(c3ccc(F)cc3)CC2)c1)Nc1cccc(Cl)c1 do in these assays?
aDG glyco up: -0.2; ADAM10 inh: -0.9; NR3A LBD binder: 25.3*; ADAM17 inh: 1.3; FAS TE block: 36.7
